# Measured values reported in the supplement of paper PMC12350171.
# Structures can show the parent of a compound that is named as a salt.
# Test system: Haemophilus parainfluenzae
# Experiment: growth AUC normalised to DMSO control (fraction of control); higher = less growth inhibition, active = hit call of the paper
# Details: 20 µM;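 active = AUC significantly below DMSO controls by Student t-fit with adjusted P under 0.01; inactive = not significantly reduced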
# Summary of the method: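 After two anaerobic passages, pathogens were added at a starting OD578 of 0.01 to pre-reduced mGAM plates holding compound at 20 μM with 1% DMSO; hemin and NAD were supplemented for Haemophilus parainfluenzae. Sealed with breathable membranes, plates were read at OD578 hourly for 24 h, in three biological replicates. The trapezoidal rule, applied up to the exponential-to-stationary transition, gave the growth-curve AUC, which was normalised to DMSO controls on the same plate.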
row,SMILES,growth AUC normalised to DMSO control
1,C[N+](C)(C)CCOC(N)=O [Carbachol chloride],1.09 (inactive)
2,O=C(O[C@@H]1C[C@@H]2C[C@H]3C[C@H](C1)N2CC3=O)c1c[nH]c2ccccc12 [Dolasetron mesilate],1.06 (inactive)
3,CC(=O)c1ccc2c(c1)N(CCCN1CCC(CCO)CC1)c1ccccc1S2 [Piperacetazine],1.09 (inactive)
4,O=C(O)[C@H]1/C(=C/CO)O[C@@H]2CC(=O)N21 [Clavulanate potassium salt],1.06 (inactive)
5,COc1ccc2c(c1)c(CC(=O)OCC(=O)O)c(C)n2C(=O)c1ccc(Cl)cc1 [Acemetacin],0.988 (inactive)
6,CN1C(C(=O)Nc2ccccn2)=C(O)c2ccccc2S1(=O)=O [Piroxicam],1.01 (inactive)
7,COc1cc(C(=O)NS(=O)(=O)c2ccccc2C)ccc1Cc1cn(C)c2ccc(NC(=O)OC3CCCC3)cc12 [Zafirlukast],0.825 (inactive)
8,Cc1ccc(/C(=C\CN2CCCC2)c2ccccn2)cc1 [Triprolidine hydrochloride],0.961 (inactive)
9,NS(=O)(=O)c1cc(C(=O)O)cc(N2CCCC2)c1Oc1ccccc1 [Piretanide],1.06 (inactive)
10,O=C(O)Cc1cc(I)c(Oc2ccc(O)c(I)c2)c(I)c1 [Tiratricol],0.896 (inactive)
11,CC(=O)O[C@]1(C(C)=O)CC[C@H]2[C@@H]3C=C(Cl)C4=CC(=O)CC[C@]4(C)[C@H]3CC[C@@]21C [Chlormadinone acetate],1.01 (inactive)
12,O=C(NCC1CCCCN1)c1cc(OCC(F)(F)F)ccc1OCC(F)(F)F (stereo unspecified) [Flecainide acetate],0.99 (inactive)
13,CO[C@@]1(NC(=O)C2SC(=C(C(N)=O)C(=O)O)S2)C(=O)N2C(C(=O)O)=C(CSc3nnnn3C)CS[C@@H]21 (stereo partly specified) [Cefotetan],0.0395 (active)
14,CCOc1ccccc1OC(c1ccccc1)C1CNCCO1 (stereo unspecified) [Reboxetine mesylate],1.01 (inactive)
15,COc1cc(OC)c(C(=O)CCCN2CCCC2)c(OC)c1 [Buflomedil hydrochloride],1.01 (inactive)
16,OCCN1CCN(CC/C=C2/c3ccccc3Sc3ccc(Cl)cc32)CC1 [Zuclopenthixol dihydrochloride],0.916 (inactive)
17,COc1ccccc1OCCNCC(O)COc1cccc2[nH]c3ccccc3c12 (stereo unspecified) [Carvedilol],0.963 (inactive)
18,COC(=O)C1=C(C)NC(C)=C(C(=O)OCC(C)C)C1c1ccccc1[N+](=O)[O-] (stereo unspecified) [Nisoldipine],0.996 (inactive)
19,NCC[C@H](O)C(=O)N[C@@H]1C[C@H](N)[C@@H](O[C@H]2O[C@H](CN)[C@@H](O)[C@H](O)[C@H]2O)[C@H](O)[C@H]1O[C@H]1O[C@H](CO)[C@@H](O)[C@H](N)[C@H]1O [Amikacin hydrate],0.0269 (active)
20,COc1cc([C@@H]2c3cc4c(cc3[C@@H](O[C@@H]3O[C@@H]5CO[C@@H](C)O[C@H]5[C@H](O)[C@H]3O)[C@H]3COC(=O)[C@H]23)OCO4)cc(OC)c1O [Etoposide],1.03 (inactive)
21,O=C(O)CCCC[C@@H]1SC[C@@H]2NC(=O)N[C@@H]21 [Biotin],1.01 (inactive)
22,CC(NCCc1ccc(O)cc1)C(O)c1ccc(O)cc1 (stereo unspecified) [Ritodrine hydrochloride],1 (inactive)
23,CN1CCN(C2=Nc3ccccc3Oc3ccc(Cl)cc32)CC1 [Loxapine succinate],0.969 (inactive)
24,Nc1ccc(S(=O)(=O)Nc2nccs2)cc1 [Sulfathiazole],1.03 (inactive)
25,Cc1cn([C@H]2C=C[C@@H](CO)O2)c(=O)[nH]c1=O [Stavudine],1.02 (inactive)
26,Nc1nc2c(ncn2COC(CO)CO)c(=O)[nH]1 [Ganciclovir],0.989 (inactive)
